Assay outcomes: PubChem BioAssay, National Center for Advancing Translational Sciences (NCATS)
HT1080NT lethal = kills 2HG-producing HT-1080-NT fibrosarcoma cells; HT-1080-NT fibrosarcoma viability, CellTiter-Glo ATP luminescence, 48 h; Potency, µM (top dose mostly 46.1 µM), for inactives: at the top dose activity, negative = less viability, actives largely listed as cytotoxic; actives 1.6% (n = 360,000); AID 686970;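 also: NT is the 2HG producing partner of a matched IDH1 knockdown line; 0% = DMSO-treated cells and -100% = media-only wells without cells; nearly all actives have a fitted effect of over 55% in size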
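Toxicity toward the 2HG-producing NT line was scored as %Activity, normalised to DMSO and no-cell wells, from CellTiter-Glo luminescence after 48 hours' treatment.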
KB-V1 MDR tox = kills drug-selected multidrug resistant KB-V1 cells; actives 3.4% (n = 400,000); AID 1347076; Potency, µM (titrated, usually from 46.1 µM), actives largely listed as cytotoxic; KB-V1 MDR cells viability, CellTiter-Glo, 72 h; also: nearly all actives have a fitted effect of over 60% in size
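Drug-selected KB-V1 cells, grown in DMEM lacking phenol red with 10% FBS, receive compound titrations; after three days at 37 degrees C, surviving cell ATP is quantified by CellTiter-Glo luminescence and responses normalized and curve-fitted.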
TDP1 cell noCPT = qHTS for Inhibitors of human tyrosyl-DNA phosphodiesterase 1 (TDP1): qHTS in cells in absence of CPT. DT40 Tdp1-/- hTDP1 cells, no CPT, ATP luminescence, 48 h. Potency, µM (titrated, usually from 46.2 µM), inactives show at the top dose activity change, negative = growth inhibition, most hits filed as inhibitors. AID 686978, 2013. actives 15% (n = 420,000); also: nearly all actives have a fitted effect of over 55% in size
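Luminescent ATP content (CellTiter-Glo) served as the growth readout. Knockout chicken DT40 cells expressing human TDP1 were exposed to compounds without camptothecin for a minimum 48 hr at 37 °C.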
TDP1 cell CPT = growth inhibition of DT40 Tdp1-/-;hTDP1 cells with camptothecin (screen for TDP1 inhibitors). Potency, µM (doses to about 46.2 µM), for the others: at the highest dose activity change, negative = growth inhibition, usual class: inhibitors. actives 12% (n = 420,000). chicken DT40 Tdp1-/-;hTDP1 cells + 20 nM CPT, ATP luminescence, 48 h; also: nearly all actives have a fitted effect of over 55% in size
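Chicken DT40 Tdp1-/- cells stably complemented with human TDP1 were seeded at 400 cells/well in medium containing 20 nM camptothecin, exposed to pin-transferred compounds, and grown at 37 °C for at least 48 hr. Viability was read as ATP luminescence.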
HT1080 IDH1KD tx = HT-1080 IDH1 knockdown cell toxicity (counter line); HT-1080 IDH1 knockdown viability, ATP luminescence, 48 h; Potency, µM (doses to about 46.1 µM), without a hit: at the highest dose activity, negative = toxicity, actives largely listed as cytotoxic; actives 2% (n = 360,000); AID 686971;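 also: 0% = DMSO wells and -100% = cell-free medium wells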
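Luminescent ATP read-out (CellTiter-Glo, 10 min at room temperature) after 48 h compound exposure at 37 °C gave viability of IDH1-knockdown HT-1080 cells. Activity was normalised to DMSO and cell-free wells, then fitted as concentration-response curves.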
KB-3-1 cytotox = KB-3-1 parental cell cytotoxicity; Potency, µM (top dose mostly 46.1 µM), most hits filed as cytotoxic; actives 1.4% (n = 400,000); KB-3-1 viability, CellTiter-Glo ATP luminescence, 72 h; AID 1347075; also: nearly all actives have a fitted effect of over 60% in size
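Screening of KB-3-1 cells (DMEM, 10% FBS, phenol-red free) ran from lowest to highest compound concentration; after 72 h at 37 °C viability was read luminescently and curves fitted.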
An asterisk follows results filed as active; i = inactive; ? = inconclusive; . = no result shown; [ ] = remark or other dose. Sampled rows, rich in hits. Any-hit rate of the full collection: about 19%. Calls follow the shape of the dose curve; as a rule, active = well fitted curve in the direction sought with a large enough effect; inconclusive = small, poorly fitted or top-dose-only effect, or another doubt; inactive = no such curve, though single readings can be large; an effect the other way counts as inactive or inconclusive. Unless noted, % is scaled to controls: 0 for no effect and ±100 for the full control effect; potency is read from the fitted curve at half-maximal effect.

SMILES | HT1080NT lethal | KB-V1 MDR tox | TDP1 cell noCPT | TDP1 cell CPT | HT1080 IDH1KD tx | KB-3-1 cytotox
COCc1c(C(=O)N(C)Cc2ccccc2N2CCCC2)oc2ccccc12 | 6% | ? | 23µM* | ? | 2% | i
CCN(CC)S(=O)(=O)c1ccc2oc(C(=O)Nc3cc(C)ccc3OC)c(C)c2c1 | . | ? | ? | ? | . | i
CCc1ccccc1Nc1nc(N)nc(COC(=O)c2cccn2C)n1 | ? | 15µM* | -18% | -21% | 6.3µM* | i
C=CCCC(=O)Nc1nc(C)c(-c2csc(Nc3ccc(Cl)cc3Cl)n2)s1 | 16µM* | ? | 15µM* | ? | ? | ?
COc1ccc(C2Nc3ccccc3C(=O)N2O)cc1OC (stereo not drawn) | 1% | 15µM* | ? | ? | 10% | i
CC(=O)C1=CCC(c2ccc(C)cc2)N(S(=O)(=O)c2ccc(C)cc2)C1 (stereo not drawn) | -19% | ? | ? | ? | -15% | i
COc1ccc2c(CNCCc3ccc(SC)cc3)c(C(=O)O)n(Cc3ccc(F)cc3)c2c1 | . | i | 12µM* | 16µM* | . | ?
COc1ccc(-c2c(C#Cc3ccsc3)c3cc(Br)ccc3n2C)cc1 | -1% | i | 21µM* | ? | -1% | i
Cc1c(CNC2CCCCC2)c(C(=O)O)c(C)n1Cc1ccccc1F | . | ? | 6% | 5% | . | i
CCOC(=O)Nc1ccc2c(c1)N(C(=O)N1CCN(C)CC1)c1ccccc1CC2 | ? | i | ? | -34% | ? | i
CCC(=O)N1CCN(c2c(Cl)cccc2[N+](=O)[O-])CC1 | 2% | ? | ? | ? | 0% | ?
COc1ccc(-c2csc(N(CCCN(C)C)C(=O)c3ccccc3F)n2)cc1 | -17% | i | 15µM* | 9.2µM* | -13% | i
Cc1cc(O)c(C(c2ccccc2)N2CCC(C)CC2)c(=O)n1Cc1ccco1 (stereo not drawn) | . | i | -9% | -13% | . | i
CC(C)n1ncc2c(C(=O)Nc3cccc(S(=O)(=O)N(C)C)c3)cc(C3CC3)nc21 | -2% | 8.2µM* | 9.2µM* | 18µM* | -3% | ?
Cc1cccc(NC(=O)/C(=C/c2cccc([N+](=O)[O-])c2)NC(=O)c2cccs2)c1 | ? | i | 1.8µM* | -46% | -30% | i
COc1cc(/C=C2\SC(N)=NC2=O)cc(Cl)c1O | -2% | i | ? | -24% | -12% | i
O=C(C[C@@H]1CC[C@H](NC(=O)Cc2ccccn2)[C@@H](CO)O1)NCCc1ccccc1 | 17% | i | 4% | 1% | 9% | i
Cc1cc(-c2ccccc2)n(-c2cc(N/N=C/c3ccccc3O)ncn2)n1 | ? | 0.82µM* | 3.3µM* | 4.6µM* | 1µM* | ?
COC(=O)c1c(C)[nH]c(C(=O)OC(C)C(=O)N2CCOCC2)c1C (stereo not drawn) | 7% | i | -1% | 15% | 12% | i
CC(OC(=O)c1cccc(-n2cnnn2)c1)C(=O)c1ccccc1 (stereo not drawn) | -4% | i | -2% | 10% | -3% | i
CC(=O)Oc1ccccc1C(=O)C=Cc1cccc([N+](=O)[O-])c1 | ? | 5.8µM* | 21µM* | 10µM* | 16µM* | 15µM*
CCCNC(=O)C1CC(=O)N(c2ccc(OCc3ccc(F)cc3)cc2)C1 (stereo not drawn) | -4% | i | -26% | -24% | -19% | i
COc1cccc(CNC(=O)c2c(OC)cc(=O)n3c2CCN(C(=O)c2cc(F)cc(F)c2)CC3)c1 | . | . | -14% | -7% | . | .
CCCCN(C=O)c1c(CC)nc2ccc(C(=O)Nc3cc(-c4ccccc4)ccc3OC)cn12 | ? | 23µM* | 16µM* | ? | ? | ?
Cn1c(=O)oc2cc(S(=O)(=O)NC(Cc3ccccc3)C(=O)Nc3ccc(F)c(Cl)c3)ccc21 (stereo not drawn) | . | i | -22% | 0% | . | i
SMILES | HT1080NT lethal | KB-V1 MDR tox | TDP1 cell noCPT | TDP1 cell CPT | HT1080 IDH1KD tx | KB-3-1 cytotox
COc1ccc2nc3n(c(=O)c2c1)-c1ncccc1C(=O)NC3C (stereo not drawn) | 15% | i | ? | 4% | 4% | i
CCOc1ccc2nc(N3CCC(C(=O)N4CCN(c5ncccn5)CC4)CC3)sc2c1 | -1% | i | ? | ? | -4% | ?
COc1ccc(N2CCN(C(=O)Cn3cnc4c(cnn4-c4ccc(C)cc4)c3=O)CC2)cc1 | 15% | i | 9% | 15% | 19% | i
C[C@]12c3[nH]c4ccccc4c3CCN1C(=O)C(CC(=O)NCc1cccc(C(F)(F)F)c1)C[C@@H]2C(=O)N1CCOCC1 (stereo partly drawn) | 1% | i | ? | ? | -3% | i
CCOC(=O)C1=CCN(S(=O)(=O)c2ccc(Cl)cc2)C1c1ccccc1 (stereo not drawn) | -8% | ? | ? | ? | -16% | ?
O=C(Nc1ccc(F)c(Cl)c1)C1CCN(c2ncccn2)CC1 | . | i | 2% | -20% | . | i
COc1ccc2c(c1)-c1nc(-n3ncc(C(=O)NCc4cccc(C)n4)c3C3CC3)ncc1CC2 | . | . | -16% | 1%[9.04 µM] | . | .
COc1cccc(-c2ccc3ncnc(NCc4cccs4)c3c2)c1 | . | i | ? | ? | . | i
Cc1ccc(S(=O)(=O)N2CCOCC2)cc1NC(=O)c1cc2c(s1)CCC2 | 0% | i | 16µM* | ? | 2% | i
COC(=O)C(C)Sc1ncnc2c1c(-c1ccccc1)cn2-c1ccc(F)cc1 (stereo not drawn) | . | i | 16µM* | 4.1µM* | . | i
CC(C)C(N)c1csc(Nc2nncc3ccccc23)n1 (stereo not drawn) | ? | ? | 16µM* | ? | ? | i
CCOC(=O)C1=CCN(S(=O)(=O)c2ccccc2C(=O)OC)C1c1ccc(Cl)cc1 (stereo not drawn) | -10% | i | 18µM* | 21µM* | -13% | i
C[C@H](/C=C/[C@H](C)C(C)(C)O)[C@H]1CC[C@H]2/C(=C/C=C3C[C@@H](O)C[C@H](O)C3)CCC[C@]12C | . | . | -15% | -27% | . | .
CCOc1ccc(NC(=O)C2CCN(C(=O)N3CC(C)Oc4ccc(Cl)cc43)CC2)cc1 (stereo not drawn) | . | i | 15µM* | 23µM* | . | i
O=C(CNC1CCCCCC1)Nc1ccccc1N1CCCCC1 | ? | ? | 21µM* | ? | ? | ?
